Holding throughout (test): NCI-60 one-dose screen, 48 h (100 = growth as untreated, 0 = no growth, -100 = all killed)
Common to all, as to conditions: 10 µM

Test [1] concerns K-562 leukemia.
Test [2] relates to MALME-3M melanoma.
Test [3] concerns MDA-MB-231 breast.
Test [4] relates to RXF 393 renal.
The test system of test [5] is SF-268 CNS.
Test [6] deals with SF-295 CNS.
The subject of test [7] is SF-539 CNS.
Test [8] concerns UACC-257 melanoma.
Test [9] deals with M14 melanoma.
For test [10], the system named is HCT-15 colon.
For test [11], the system named is HT29 colon.
In test [12] the test system is SNB-75 CNS.
The subject of test [13] is SNB-19 CNS.
Test [14] relates to U251 CNS.
Test [15] concerns PC-3 prostate.
Test [16] deals with SK-MEL-5 melanoma.
Test [17] deals with UACC-62 melanoma.
Test [18] has as its system LOX IMVI melanoma.
The subject of test [19] is SK-MEL-28 melanoma.
Test [20] deals with SK-MEL-2 melanoma.

This is part of a sample that, as a whole, favours compounds with a hit. Of some 83,000 tested, about 20% had one in any assay.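 Compound tested at a single concentration for 48 hours in 96-well plates; a percent growth value below 10 was scored as active.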 Values without a mark were called inactive. Active and inactive are the calls of the source.

For the compound `O=C(Nc1ccc(Cl)cc1)N1NC(c2ccc(Cl)cc2)C=C1c1ccccc1` (stereo not given), the growth is 103% in test [1]; 100% in test [2]; 106% in test [3]; 102% in test [4]; 103% in test [5]; 105% in test [6]. Also, the growth was 112% in [7]; 99.7% in [8]; 102% in test [9]; 103% in [10]; 103% in test [11]; 72.1% in test [12]. In addition, the growth in test [13] was 109%; in test [14], 97.1%; in test [15], 107%; in test [16] it was 94.6%; in test [17], 105%; in [18] it was 104%. For the same compound, the growth is 109% in [19] and 107% in test [20].

As to `COc1ccc2c(c1)O/C(=C\c1ncc([N+](=O)[O-])n1C)C2=O`, the growth in test [1] is 1.57% (active); in test [2] it was -65.6% (active); in test [3], -10.3% (active); in [4], -72% (active); in [5] it was -17.6% (active); in test [6], -34.6% (active). Moreover, the growth in test [7] is -60.9% (active); in test [8] it was -57% (active); in test [9] it was -54.6% (active); in [10], 2.5% (active); in [11], -13.6% (active); in test [12], 3.5% (active). In addition, the growth was 2.04% (active) in [13]; -12.6% (active) in test [14]; 7.52% (active) in test [15]; -94.2% (active) in test [16]; -85.1% (active) in test [17]; -29.2% (active) in test [18]. The growth is -31.9% (active) in test [19] and -54.5% (active) in test [20].

With `COc1ccc(-c2nc(-c3nc4cc(Cl)c(F)cc4[nH]3)c3ccccn23)cc1`, the growth was 40.3% in test [1]; 97.4% in test [2]; 57.5% in test [3]; 87.8% in [4]; 75.3% in test [5]; 45.1% in test [6]. The growth in test [7] is 92.8%; in test [8], 61.9%; in [9], 66.2%; in test [10], 59.5%; in [11] it was 31.5%; in [12] it was 66.2%. Besides, the growth in test [13] is 55.5%; in [14] it was 62.5%; in test [15], 34.6%; in [16], 59.4%; in test [17], 74.5%; in test [18] it was 65.9%. Besides, the growth in test [19] is 91.8%; in test [20], 50%.

Consider `COc1cc(/C=C\c2cc(OC)c(OC)c(OC)c2)cc(NS(=O)(=O)c2ccc(Cl)cc2)c1OC`, for which the growth in test [1] was 11.2%; in [2], 71.9%; in test [3], 24%; in test [4], -4.53% (active); in test [5], 39.7%; in test [6] it was 10.9%. The growth in test [7] was -23.9% (active); in test [8] it was 45.2%; in [9], 18.8%; in test [10] it was 20%; in test [11], 5.17% (active); in test [12] it was 49.1%. The growth was 58.4% in test [13]; 20.5% in test [14]; 13.7% in test [15]; 24.3% in test [16]; 39.3% in test [17]; 35.8% in [18]. The growth in test [19] is 70.8%; in test [20], 17.8%.

`N=C(N)c1ccc(-c2ccc(-c3ccco3)o2)cc1`: the growth in test [1] was 7.46% (active); in test [2], 53%; in test [3] it was 52.4%; in test [4], 62.5%; in test [5] it was 74.4%; in [6] it was 61.4%. The growth in test [7] is 83.1%; in [8], 64.2%; in [9], 74%; in test [10], 31.2%; in test [11], 5.15% (active); in [12] it was 22.2%. Further, the growth in test [13] was 68.4%; in test [14] it was 53.5%; in test [15] it was 59.8%; in [16], 76%; in test [17], 95.9%; in [18], 56.9%. In addition, the figures for the growth in test [19] and in [20] were 75.1% and 108%, respectively.

For the compound `COc1cc(Cl)cc(-c2nn(-c3cccc(NC(=O)c4ccc(Cl)c(Cl)c4)c3)cc2-c2ccncc2)c1`, the growth in test [1] was 46.3%; in [2], 96.4%; in [3], 33.9%; in test [4], 59.2%; in test [5], 82.4%; in test [6], 36.1%. Besides, the growth was 74.5% in [7]; 84.2% in test [8]; 68.9% in test [9]; 57.9% in [10]; 56.4% in test [11]; 50.6% in [12]. For the same compound, the growth in test [13] is 71.6%; in [14] it was 64.1%; in [15], 34%; in [16], 78.5%; in test [17], 75.4%; in test [18] it was 72.8%. For the same compound, the growth is 87.7% in [19] and 78.4% in [20].

Consider `Cc1[nH]nc2c1C(c1cnn(C)c1)C(C#N)=C(N)O2` (stereo not given), for which the growth in [1] is 93.6%; in test [2], 95.8%; in [3] it was 117%; in test [4] it was 106%; in [5] it was 105%; in test [6], 105%. For the same compound, the growth is 99.3% in [7]; 98.3% in [8]; 100% in test [9]; 99.6% in test [10]; 114% in test [11]; 73.6% in test [12]. In addition, the growth is 98.2% in test [13]; 102% in test [14]; 91.2% in [15]; 105% in [16]; 111% in test [17]; 94.9% in test [18]. For the same compound, the growth in [19] was 110%; in test [20], 93.8%.

The values are drawn from PubChem BioAssay (NCI).
